High-throughput results (PubChem)
Shown are actives, neighbours in structure and some others; about 6% of the full set was active somewhere.
D3 antag: antagonists of human D3 dopamine receptor | max response, negative = inhibition, % | 2.5% of 360,000 active | P35462 | D3R cells, DiscoveRx beta-arrestin luminescence, antagonist mode; active compounds read low; in the data active means max response below about -50%; inconclusive means no clear call, values can overlap the other calls; further: on the % scale 0 is the no-effect control and ±100 the full control effect
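Cells expressing the human receptor were seeded at 1500 cells/well, incubated overnight at 37 degrees C in 5% CO2, then exposed to library compounds with dopamine controls for 90 minutes at 37 degrees C before luminescent detection.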
D1 antagonist: antagonists of human D1 dopamine receptor | activity change, negative = inhibition, % at 10 µM | HEK293 TREx D1 cells, calcium flux, dopamine EC80; active compounds read low | 3.2% of 360,000 active | P21728; in the data active means activity change below about -30%; further: on the % scale 0 is the no-effect control and ±100 the full control effect
Target sequence (P21728 whole entry, looked up): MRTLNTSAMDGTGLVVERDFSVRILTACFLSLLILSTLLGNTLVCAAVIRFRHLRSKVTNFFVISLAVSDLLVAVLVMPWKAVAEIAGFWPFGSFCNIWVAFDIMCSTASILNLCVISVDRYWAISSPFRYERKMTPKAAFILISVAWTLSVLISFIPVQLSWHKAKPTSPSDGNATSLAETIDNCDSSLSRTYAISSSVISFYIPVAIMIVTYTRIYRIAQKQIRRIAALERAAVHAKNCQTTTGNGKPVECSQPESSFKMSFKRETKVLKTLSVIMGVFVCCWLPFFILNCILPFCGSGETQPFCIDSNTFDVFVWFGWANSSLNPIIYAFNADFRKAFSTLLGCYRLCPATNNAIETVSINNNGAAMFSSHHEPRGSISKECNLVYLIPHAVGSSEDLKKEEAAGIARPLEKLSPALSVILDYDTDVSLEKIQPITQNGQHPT
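After overnight tetracycline induction at 30 C, force-coupled D1 HEK293 cells took up a no-wash calcium dye at room temperature. Compounds were added and monitored 180 s, and the response to EC80 dopamine was then recorded.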
DRD3 agonist: D3 dopamine receptor (human) agonism | P35462 | D3R DiscoveRx beta-arrestin cells, luminescence, 90 min | max activation, % | 0.58% of 410,000 active; in the data active means max activation above about 30%; further: 0% is about no effect
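Cells at 1500/well, incubated overnight, then treated with pinned compounds (dopamine as control) for 90 min at 37 degrees C. DiscoveRx reagent added for 30 - 60 minutes at room temperature; luminescence read.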
D1 ag: agonists of human D1 dopamine receptor; P21728; HEK293 T-REx D1 cells, calcium flux, agonist mode; activation, % at 2 µM; 1% of 360,000 active; in the data active means activation above about 30%; further: 0% is about no effect
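Agonism was scored from calcium flux recorded over 180 s (1 read/s) after pintool compound addition, following a 10-cycle baseline. Cells were inducible force-coupled HEK293 TREx D1, plated overnight at 30 C and loaded with no-wash calcium dye.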
D1 PAM: human D1 dopamine receptor positive modulation. P21728. HEK293 TREx D1 cells, calcium flux, dopamine EC20 potentiation. potentiation, % at 10 µM. 0.036% of 360,000 active. AID 504651; in the data active means potentiation above about 30%; further: 0% is about no effect
Active calls of the source: *; u = inconclusive; x = no result shown; ! = not confirmed by another sample.

SMILES | D3 antag | D1 antagonist | DRD3 agonist | D1 ag | D1 PAM
COc1ccccc1CNC(=O)C1CCN(C(=O)N(C)C)CC1 | 17 | -38* | 11 | 2 | -2
Nc1cc2c(cc1C(=O)c1ccccc1)OCCO2 | -60* | 11 | -1 | 0 | 8
COc1ccc(N2CCN(c3nc4ccc(C)cc4n4nnnc34)CC2)cc1 | x | -3 | 73* | 0 | 1
Oc1ccc2nnc3c(Br)cnn3c2c1 | 64 | 1 | 3 | 171* | -2
Cc1cccc(NC(=O)CSc2nc3n[nH]c(C)c3c(=N)n2-c2cccc(Cl)c2)c1 | x | -35* | 5 | 1 | -7
Cc1nc(SCCCSc2n[nH]c(C)n2)n[nH]1 | -69* | 10 | -9 | -1 | -4
CCC(=O)Nc1ccc(C(=O)N/N=C/c2cc(Br)c(OC)cc2OC)cc1 | 7 | -31* | 1 | 2 | -8
C=CCSC1=N/C(=C\c2ccsc2)C(=O)S1 | 40 | -4 | -3 | 3 | -2
O=c1[nH]c(SCCOc2ccccc2F)nc2ccccc12 | 1 | -24 | 9 | 0 | -8
Cc1nn(CC(=O)Nc2ccc3c(c2)OCO3)c(C)c1Cl | -14 | -13 | -3 | 1 | 2
CCc1nn2c(N)c(/C=C3\C=Nc4ccccc43)c(=O)nc2s1 | -50*! | -2 | -10 | 0 | -7
CC(NC(=O)[C@H](C)NC(=O)N1CCn2c1nc1ccccc12)c1ccccc1 (stereo partly drawn) | 2 | 2 | 6 | 2 | 2
CC(=O)c1ccc(NC(=O)CN2CCN(CC(=O)Nc3ccc(C(C)=O)cc3)CC2)cc1 | 9 | 16 | 4 | 0 | 6
CSc1ccc(OC2(C)CCN(Cc3ccc(OC(F)(F)F)cc3)C2)cc1 (stereo not drawn) | -25 | x | -7 | x | x
Cc1c(N=O)c(-c2ccccc2)n(O)[n+]1[O-] | -13 | x | 0 | x | x
Cc1c(C(=O)NCc2cccc(C(F)(F)F)c2)sc(=O)n1Cc1cccc(F)c1 | -52* | x | -9 | x | x
Cc1cc(OCCN2CCC(Cc3ccccc3)CC2)ccc1[N+](=O)[O-] | -64* | -2 | -24 | 9 | -1
CC(C)C(=O)NCC(c1ccc2c(c1)OCO2)N1CCN(c2ccccc2F)CC1 (stereo not drawn) | x | 16 | -21 | 2 | -3
CC(=O)N1N=C(c2cccs2)CC1c1cccc([N+](=O)[O-])c1 (stereo not drawn) | -60* | x | -12 | -2 | -2
CCOC(=O)Cn1nc2oc(=O)c(CCN3CCN(c4ccccc4OC)CC3)c(C)c2c1C | -108* | x | -7 | x | x
Cc1ccc2c(=O)cc(C(=O)Nc3sc4c(c3C(=O)NCC3CCCO3)CCC4)oc2c1 (stereo not drawn) | x | -13 | -10 | 0 | -1
CCCN[C@H]1CCc2nc(N)sc2C1 | 5 | x | 88* | x | x
Cc1ccc(Nc2nc(-c3cccnc3)cs2)cc1Cl | 5 | -4 | 5 | 6 | -5
C=CCc1ccccc1OCCSc1nc2ccc([N+](=O)[O-])cc2s1 | 22 | -13 | -4 | 18 | 1
Cc1ccc(NC(=O)c2c(C)nc3sc(C(=O)NC4CCCC4)c(N)c3c2-c2ccco2)c(C)c1 | 15 | 15 | -4 | 1 | -2
SMILES | D3 antag | D1 antagonist | DRD3 agonist | D1 ag | D1 PAM
S=C(Nc1ccccc1)NC1CCN(Cc2ccccc2)CC1 | -77* | -5 | -19 | 13 | -6
CSc1ncc(Cl)c(C(=O)Nc2c(C(=O)c3ccc(C)c(F)c3)oc3ccccc23)n1 | x | -4 | 1 | 1 | -1
COc1ccc(-c2nnc(SCC(=O)Nc3ccc(Cl)cc3)s2)cc1 | x | -4 | -6 | 1 | 1
COc1ccc(CN2C(=O)c3ccccc3C2c2nnnn2Cc2ccccc2)cc1OC (stereo not drawn) | 24 | x | 7 | x | x
N#CC1=C(N)OC2=C(CC/C2=C\c2ccc(F)cc2)C1c1ccc(F)cc1 (stereo not drawn) | x | -58* | x | 235* | 7
O=C1CN(C(=O)c2ccc(S(=O)(=O)N3CCCC3)cc2)C(c2ccc(F)cc2)c2cc(Br)ccc2N1 (stereo not drawn) | x | 11 | -14 | 8 | -1
O=C(COC(=O)/C=C/c1cccs1)Nc1ccc2ccccc2c1 | 7 | -35* | -1 | 1 | -3
C[C@@H](NC(=O)c1nc[nH]c1C(=O)NC1CCN(C(=O)OC(C)(C)C)CC1)c1ccccc1 | u | -67* | -7 | 0 | 2
COc1ccccc1-c1nnc(NC(C)=O)s1 | -88* | 0 | -5 | 1 | 12
C/C(=N\NC(=O)c1nnn(-c2nonc2N)c1-c1ccccc1)c1ccco1 | -24 | 34 | -8 | 66* | 3
COCCN1C(=O)CN(S(C)(=O)=O)CC1(C)C(=O)Nc1c(C)cccc1C (stereo not drawn) | 8 | x | 7 | x | x
CC(=O)NC1=NN(C(C)=O)C(C)(c2cccs2)S1 (stereo not drawn) | -19 | -4 | -12 | 1 | 9
COC(=O)c1c(C)n(-c2ccc(C)cc2)c2ccc(O)cc12 | -27 | -62* | -18 | 2 | -9
CCOc1ccc(NC(=O)CC2C(=O)N(c3ccc(C)cc3)C(=O)N2Cc2ccc(OC)cc2)cc1 (stereo not drawn) | x | -3 | -2 | 0 | 1
Cc1ccc(-n2[nH]c(C)c(/C=N/c3ccccn3)c2=O)cc1 | 15 | -8 | 3 | -1 | 5
C#CCNC(=O)C[C@@H]1C[C@@]2(C(=O)OCC)CCCC=C2N(CCC2=CCCCC2)C1=O | 22 | x | 0 | x | x
CCCSc1ncc(Cl)c(C(=O)Nc2ccc(S(=O)(=O)N3CCCC(C)C3)cc2)n1 (stereo not drawn) | x | -2 | 1 | 3 | 1
Cc1oc(-c2ccc(C(=O)Nc3cccc(C(F)(F)F)c3)cc2)nc1CSc1ccccc1 | x | -11 | 0 | 13 | -3
Cc1cc2oc3c(c(=O)c2cc1C)C(c1cccc(Br)c1)N(Cc1ccco1)C3=O (stereo not drawn) | -16 | -24 | 2 | 0 | -3
Cc1ccc2c(=O)cc(C(=O)Nc3c(C(=O)c4ccccc4)oc4ccccc34)oc2c1 | x | 3 | -21 | 1 | 0
O=C(c1cnc2sccn2c1=O)N1CCCc2ccccc21 | -52* | 13 | -5 | 4 | -8
